# Most compounds without a hit are left out; they make up all but 4.3% or so of the library.
# Wnt act: activators of Wnt/beta-catenin signaling. Wnt/beta-catenin reporter cell assay, activator, plate reader. activation, % at 9.35 µM. AID 743398. 300,000 compounds, 1.2% hits; in the data active = activation above about 30%, passing the limit was not always enough; inconclusive = no clear call, values can overlap the other calls;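 note: 0% = neutral control wells and 100% = positive control wells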
# MITF act: activators of MITF-driven TRPM1 promoter activity in SK-MEL-5 cells; SK-MEL-5 TRPM1-promoter luciferase, 24 h; % of positive control, neutral wells = 0; activation, % at 12.5 µM; 300,000 compounds, 0.75% hits;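 active = mean activation of at least 80% with every replicate also reaching 80%; inconclusive = mean reaches 80% but some replicate falls short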;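 note: 0% = neutral control wells and 100% = parthenolide positive control wells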
# AF4-AF9 inh: blocks AF4 peptide binding to human AF9; inhibition, % at 10 µM; AlphaScreen, biotin-AF4 peptide binding to FLAG-AF9; 350,000 compounds, 0.47% hits; AID 651704; P42568;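 active = every replicate reaching a set inhibition limit, whatever the replicate mean, cut at about 25% in these data; inconclusive = mean inhibition reaches that limit but some replicates miss it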;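 note: 0% = plate neutral control median and 100% = total signal loss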
# Target sequence (P42568 whole entry, looked up): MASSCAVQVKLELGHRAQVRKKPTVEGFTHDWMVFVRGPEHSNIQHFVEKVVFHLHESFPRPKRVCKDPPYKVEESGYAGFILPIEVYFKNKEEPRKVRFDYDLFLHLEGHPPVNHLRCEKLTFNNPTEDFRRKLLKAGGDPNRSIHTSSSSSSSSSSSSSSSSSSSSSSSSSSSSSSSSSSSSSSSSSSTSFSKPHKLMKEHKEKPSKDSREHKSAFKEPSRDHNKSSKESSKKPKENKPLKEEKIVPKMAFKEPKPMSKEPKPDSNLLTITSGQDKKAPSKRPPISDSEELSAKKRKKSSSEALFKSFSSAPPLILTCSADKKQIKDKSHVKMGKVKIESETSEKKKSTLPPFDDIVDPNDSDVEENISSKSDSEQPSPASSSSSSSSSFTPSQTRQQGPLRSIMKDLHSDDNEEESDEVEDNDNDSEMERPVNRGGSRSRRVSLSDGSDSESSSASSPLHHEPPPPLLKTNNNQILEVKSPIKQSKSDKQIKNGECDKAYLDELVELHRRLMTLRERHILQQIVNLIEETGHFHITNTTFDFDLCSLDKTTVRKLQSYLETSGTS
# SMARCA2 activ: SMARCA2 function activation, primary screen; 370,000 compounds, 1% hits; activation, % at 9.1 µM; AID 652017; MG213 cells, MMTV-luciferase reporter, dexamethasone, overnight; in the data active = activation above about 7.8%;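 note: 0% = vehicle wells and 100% = reference activator wells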
# FGF22 binding: FGF22 (human) thermal shift binding; AID 651658; Q9HCT0; 340,000 compounds, 1.5% hits; activity (Tm shift, normalised), % at 9.99 µM; recombinant FGF22 thermal shift, SYPRO orange fluorescence; percent of sucrose octasulfate shift, DMSO zero;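 active = mean Tm shift, scaled 0 neutral to 100 positive control, at about 1.3% or above, every replicate too, limit read from the data; inconclusive = no clear call, values can overlap the other calls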
# esBAF inh: inhibitors of esBAF chromatin remodeling in mouse ES cells; Bmi1-luciferase knock-in reporter, 24 h; 100% = twice the neutral-well signal; 350,000 compounds, 2% hits; reporter increase, % at 12.5 µM; AID 602393; in the data active = activation above about 40%; inconclusive = no clear call, values can overlap the other calls;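 note: 0% = median of the plate's neutral control wells and 100% = double that signal; a rise in the Bmi1 reporter signal indicates esBAF inhibition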
# An asterisk follows results filed as active; ? = inconclusive; . = no result given; ! = a repeat was not active.
SMILES,Wnt act,MITF act,AF4-AF9 inh,SMARCA2 activ,FGF22 binding,esBAF inh
CC(C)CN1C(=O)c2ccc(NC(=O)c3ccco3)cc2C1=O,13,36,-2,-3,0,.
O=C(Nc1nc2ccccc2s1)c1ccc(Cl)s1,22,62,0,6,0,?
O=C(Nc1ccc2nsnc2c1)c1cccs1,9,-7,.,4,.,.
Cc1[nH]c2ccccc2c1/C=C/c1nc2ccccc2c(=O)n1CCO,5,19,6,4,0,37*
Cc1cc(C)c(C(=O)c2cccs2)c(C)c1,-2,-7,1,6,0,-8
Cn1ccc2c(N3CCCC3)cc3c(c21)C1CCC3C1 (stereo unspecified),-1,.,30*,-1,0,-11
COc1ccc(NC(=O)c2ccc(-n3cnnn3)cc2)c([N+](=O)[O-])c1,-3,-2,26*,2,0,1
O=C(N/N=C/c1ccc[nH]1)c1ccccc1OCc1ccccc1Cl,2,7,4,2,43*,.
O=C(NCC(=O)N1CCCC(C(F)(F)F)C1)c1cccs1 (stereo unspecified),5,19,33*,-1,0,14
O=C(CN1CCOCC1)NCC[C@@H]1CC[C@H](NC(=O)Cc2ccccn2)[C@@H](CO)O1,.,.,-1,.,0,1
O=C(CSc1nc2ccccc2s1)c1ccc(O)cc1O,0,41,-1,1,0,51*
CCn1cc(CN2N=C(C)CC2c2ccccc2)c(C)n1 (stereo unspecified),-5,18,0,-1,44*,1
CC(=O)N(C)C[C@@H]1Oc2cc(C#CCC(C)C)ccc2S(=O)(=O)N([C@@H](C)CO)C[C@H]1C,.,.,4,.,0,3
COc1ccc(C2CC(c3ccc4ccccc4c3)=NN2C(=O)CN2CCC(C(N)=O)CC2)cc1 (stereo unspecified),-2,78,12,4,0,48*
Cc1ccc2oc(-c3cccc(NC(=O)c4ccccn4)c3)nc2c1,37*,.,-2,5,0,40
C[C@@H]1CN([C@@H](C)CO)C(=O)c2cc(NC(=O)C3CC3)ccc2O[C@H]1CN(C)CC1CCCCC1,.,.,-8,.,0,-19
COc1ccc(S(=O)(=O)N[C@@H]2CC[C@@H](CC(=O)N3CCc4ccccc4C3)O[C@H]2CO)cc1,.,.,-2,.,0,-5
CC1=NN(c2ccccc2)C(=O)/C1=C\c1cn(-c2ccccc2)nc1C,.,13,2,-2,0,.
COc1ccccc1CN1CC(C(=O)NCc2ccc(C)c(F)c2)CCC1=O (stereo unspecified),0,13,0,-3,0,0
CC(C)Oc1ccccc1C1Nc2ccccc2C(=O)N1c1ccc2c(c1)OCCO2 (stereo unspecified),.,25,.,3,.,-28
CC1NC(=O)NC1CCCCCC(=O)NCCc1ccccc1 (stereo unspecified),-1,-4,77*,1,0,7
CCn1c(Cc2cccs2)nnc1SCC(=O)NC(C)(C)C,0,-4,-3,1,43*,.
CNC[C@H]1Oc2c(NS(C)(=O)=O)cccc2C(=O)N([C@@H](C)CO)C[C@H]1C,.,.,-2,.,0,1
O=C(O)c1cc(=O)n(Cc2ccccc2)c(=O)[nH]1,0,.,-2,2,0,4
O=C1CCC[C@@H]2C[C@@]3(C[C@@H]4CCN1[C@H]24)Nc1cc(Cl)ccc1NC3=NC1CCCCC1,3,2,6,1,-1,1
SMILES,Wnt act,MITF act,AF4-AF9 inh,SMARCA2 activ,FGF22 binding,esBAF inh
C[C@@H]1CCCCO[C@H](CN(C)S(C)(=O)=O)[C@@H](C)CN([C@@H](C)CO)C(=O)c2cc(N(C)C)ccc2O1,.,.,-4,.,-2,-1
Cc1cc(F)ccc1NC(=O)Nc1ccc2c(c1)OCO2,6,15,1,-2,0,16
O=C(Nc1ccc(Cl)cc1)c1ccc(-c2ccccn2)s1,39*,.,-1,7,0,?
COc1cccc(-c2ocnc2C(=O)Nc2ccc(N3CCOCC3)cc2N2CCOCC2)c1,-3,-5,35*,-3,0,-3
Cc1ccc(O)c(NC(=S)NC(=O)/C=C/c2ccco2)c1,0,30,-2,4,43*,32
CC(C)COC(=O)c1ccc(NC(=O)C2C3CCC(C3)C2C(=O)O)cc1 (stereo unspecified),1,56,.,6,.,58*
COc1ccc(C(=O)Nc2nc(CC(=O)NCc3ccc(F)cc3)cs2)cc1,11,20,-1,1,0,50*
CC1Cc2ccccc2N1S(=O)(=O)c1cccc(C(=O)N2CCCCC2)c1 (stereo unspecified),-5,-13,1,-1,0,.
CCC(C)(C)C1CCC(=NNC(=O)c2ccoc2C)CC1 (stereo unspecified),12,3,.,11*,.,20
Cc1ccc(-c2cc(C(=O)Nc3c(C)n(C)n(-c4ccccc4)c3=O)c3ccccc3n2)cc1,-8,-1,6,-3,43*,.
Oc1c(C=Nc2ccccc2)sc2ccccc12,-1,17,13,3,0,.
CC(=O)N1CC[C@@H]2[C@H]1c1cc(-c3ccccc3)ccc1N(C)[C@@H]2CO,.,.,0,.,0,3
Cc1ccc(-c2nc(CS(=O)(=O)CC(=O)NCCCN(Cc3ccccc3)C(C)C)c(C)o2)cc1,-1,-13,2,-1,0,-1
COc1cccc(C(=O)N[C@H](C(=O)N2CCC[C@H]2C(=O)NC2CCCC2)C2CCCCC2)c1,-1,.,.,-1,0,.
Cc1ccc(SCC(=O)Nc2cc([N+](=O)[O-])ccc2O)cc1,.,27,-2,0,43*,.
C[C@H]1CN([C@@H](C)CO)C(=O)c2cc(C#CC3CCCC3)cnc2O[C@@H]1CN(C)C(=O)Nc1ccccc1,.,.,0,.,0,-5
CN(C)c1ccc(Nc2nc(-c3cccnc3)cs2)cc1,.,9,.,4,.,-28
Cc1noc(C)c1NC(=O)Nc1ccc2c(c1)C(=O)N([C@H](C)CO)C[C@H](C)[C@H](CN(C)C(=O)Cc1ccccc1)OCCCC[C@H](C)O2,.,.,1,.,0,2
CNC[C@H]1OCCCC[C@@H](C)Oc2ccc(NC(=O)CCC(F)(F)F)cc2C(=O)N([C@@H](C)CO)C[C@H]1C,.,.,-4,.,0,-8
O=C(c1ccc(C(F)(F)F)cc1)C1CCCN(Cc2cccn2-c2ncccn2)C1 (stereo unspecified),-1,6,7,6,43*,1
Cc1nn(-c2ccccc2)cc1C(=S)Nc1ccccc1,-3,27,0,2,0,49*
OC(COc1ccc(OCc2ccccc2)cc1)CN1CCCCC1 (stereo unspecified),.,88*,.,7,.,14
O=C1c2ccccc2C(=O)c2c1cccc2N1CCCC1,-7,25,40*,-2,0,.
COc1ccc(/C=C/c2cc(O)cc(O[C@@H]3O[C@H](CO)[C@@H](O)[C@H](O)[C@H]3O)c2)cc1O,72*,.,-3,-2,-1,-25
O=C(COc1ccccc1)Nc1nc2c(s1)CCCC2,20,114*,3,3,0,58*

# High-throughput results from PubChem BioAssay.
